The source of these data is PubChem BioAssay.

Records with an inconclusive call do not appear. Activity calls are given as the source filed them. Rule as the data show it, unless noted: active = inhibition above about 30%; inactive = the rest.

Experiment [1] in a line: reducers of endogenous Her2 protein level, primary screen, SKBR3 breast tumor cells, AlphaScreen, ATP viability (AID 461;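 active = Her2 level under about 52% in both replicate screens, with viability over 70% of control, limit read from the data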;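 as to Her2 level: lower value means less Her2 protein in the cells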;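 as to viability: percent of carrier control wells set as 100% viability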). As to conditions: 18-24 h, measured here: SKBR3 viability, ATP luminescence, at 10 µM.
Experiment [2] concerns the target Receptor tyrosine-protein kinase erbB-2 (Homo sapiens) (UniProt P04626). The experiment is described as above. As to conditions: 18-24 h, at 10 µM, stronger effect = lower value.
Experiment [3] is described as follows: SK-BR-3 cell growth inhibitors, pilot screen, 24 h, human (AID 572;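 active = viability at or below 10% of carrier control in both of two separate runs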;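 also: compound exposure lasted between 18 and 24 h rather than exactly 24 h; 100% = carrier-treated control wells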). As to conditions: SK-BR-3 viability, CellTiter-Glo luminescence, at 10 µM, stronger effect = lower value. (Cellular ATP, detected with luciferase, serves as a proxy for viable cell number.)
Experiment [4] in a line: HUVEC growth inhibition – cell-based, human, primary screen (AID 575;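 active = viability at or below 30% in both replicate assays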;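 also: 100% = median of untreated cell wells with 0.1% DMSO on each plate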). As to conditions: HUVEC proliferation, CellTiter-Glo luminescence, 72 h; at 10 µM; stronger effect = lower value.
Experiment [5] can be described thus: growth inhibitors of H69AR lung tumor, primary screen, human, duplicate replicates (AID 580;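 active = viability at or under a set limit in both replicates, limit being median viability minus 3 SD, cut at about 48% in these data, passing the limit was not always enough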;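 also: 100% = mean luminescence of untreated wells and 0% = no signal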). Particulars: H69AR lung tumor cells viability, ATP luminescence, 72 h; at 10 µM; stronger effect = lower value.
Experiment [6] can be described thus: reversal of MRP1-mediated doxorubicin resistance, pilot screen, H69AR cells, doxorubicin co-treatment (AID 601;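 active = viability loss from added drug above about 55%, and viability with drug at most 40%, in both replicates, limit read from the data, passing the limit was not always enough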). Particulars: CellTiter-Glo, 72 h, at 10 µM; for differential viability (reversal): stronger effect = higher value.
Experiment [7] can be described thus: 384-well plate pilot, post-Golgi transport modulator project, inhibition of yeast transport mutant growth (AID 636; in the data active = inhibition above about 31%). As to conditions: absorbance 615 nm, about 18 h, stronger effect = higher value.
A short description of experiment [8]: growth suppression of yeast trafficking mutant, preliminary HTS, modulators of trafficking downstream of Golgi apparatus project, 1536-format plate, OD 615 nm (AID 637). Particulars: yeast transport mutant growth, absorbance 615 nm, 18 h; stronger effect = higher value.
A short description of experiment [9]: OD615 S. cerevisiae growth inhibition, permissive medium, pilot counter-assay, permissive growth control for S. cerevisiae lifespan shortening project (AID 705;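 active = growth inhibition above 25% in both replicates, a cutoff set 3 SD above the mean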). Particulars: OD615, 24 h, at 10 µM, stronger effect = higher value.
Experiment [10] can be described thus: Restrictive medium S. cerevisiae growth inhibition, OD615, pilot screen of yeast lifespan reduction project, restrictive growth control (AID 706;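 active = growth inhibition above a set limit, 3 SD over mean compound inhibition, in both replicates, cut at about 43% in these data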;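 also: modified DeaD lifespan yeast strain shifted to restrictive glucose medium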). Particulars: OD615, 48 h, at 10 µM, stronger effect = higher value.
Experiment [11] in a line: viability gain of MRP-1-high H69AR cells under doxorubicin, pilot screen, MRP-1 activator project, CellTiter-Glo, duplicate (AID 807;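 active = viability increase at or above a cutoff of the median across tested compounds plus 3 SD, cut at about 8.5% in these data, passing the limit was not always enough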;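 also: compound pretreatment 18-22 h then 72 h combined with doxorubicin; 0% = doxorubicin alone and 100% = vehicle without doxorubicin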). Particulars: H69AR viability with doxorubicin, CellTiter-Glo luminescence; at 10 µM; stronger effect = higher value.
Experiment [12] is described as follows: growth suppression of beta-catenin knockout HCT116, pilot screen, human colon tumor cells (AID 823;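 active = cell viability at or below a set limit in both duplicate runs, the limit being the all-compound median minus 4 SD, cut at about 23% in these data, passing the limit was not always enough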;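 also: 0% = wells killed by 20 µM Hyamine and 100% = untreated DMSO cell wells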). As to conditions: CellTiter-Glo, 60 h, at 10 µM, stronger effect = lower value.
Experiment [13] can be described thus: inhibitors of the yeast RAM network, pilot screen, dse1pr::URA3 reporter, 5-FOA selection (AID 869;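 active = inhibition over a set limit, the all-compound mean plus 3 SD, in both replicate runs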;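 also: 0% = DMSO wells with no growth and 100% = 10 µM 1-NA-PP1 with full growth; RAM network block rescues cells from 5-FOA so hits raise OD615 growth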). Particulars: S. cerevisiae dse1pr::URA3 5-FOA growth, OD615, 2 d; at 10 µM; stronger effect = higher value; strain carries analog-sensitive mutant Cbk1 kinase.
A short description of experiment [14]: RAM signaling pathway blockade in yeast – S. cerevisiae, Pdr1DBD-CYC8 efflux-inhibited sensitized strain, primary screen (AID 1298;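 active = RAM network inhibition above 8.4% in each of two replicates, 3 SD over the compound average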;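 also: 0% = DMSO untreated cells without growth and 100% = 10 µM 1-NA-PP1 full growth; higher means more yeast growth rescued from 5-FOA killing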). Particulars: S. cerevisiae cbk1-as DSE1-URA3 strain, 5-FOA growth OD615, 2 d; at 50 µM; stronger effect = higher value.
Experiment [15] can be described thus: growth suppression of PTEN-deleted HCT116, pilot screen, cell-based, HCT116 clonal line, CellTiter-Glo (AID 824;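 active = viability at or below 27.92% in each of two runs, the all-compound median minus 4 SD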;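 also: 0% = 20 µM Hyamine control and 100% = vehicle cell control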). As to conditions: 60 h, at 10 µM, stronger effect = lower value.
[16] abbreviates: H69AR cells + 2 uM doxorubicin, measured here: viability with 2 uM doxorubicin, stronger effect = lower value.
Where [17] appears, read: H69AR cells, compound alone cytotoxicity.

As a reminder, the viability is a read-out of living cells in per cent, often relative to untreated cells. The term inhibition denotes the change of the read-out against control, counted positive when it falls.

Sequence of Receptor tyrosine-protein kinase erbB-2 (Homo sapiens) (P04626 whole entry, looked up): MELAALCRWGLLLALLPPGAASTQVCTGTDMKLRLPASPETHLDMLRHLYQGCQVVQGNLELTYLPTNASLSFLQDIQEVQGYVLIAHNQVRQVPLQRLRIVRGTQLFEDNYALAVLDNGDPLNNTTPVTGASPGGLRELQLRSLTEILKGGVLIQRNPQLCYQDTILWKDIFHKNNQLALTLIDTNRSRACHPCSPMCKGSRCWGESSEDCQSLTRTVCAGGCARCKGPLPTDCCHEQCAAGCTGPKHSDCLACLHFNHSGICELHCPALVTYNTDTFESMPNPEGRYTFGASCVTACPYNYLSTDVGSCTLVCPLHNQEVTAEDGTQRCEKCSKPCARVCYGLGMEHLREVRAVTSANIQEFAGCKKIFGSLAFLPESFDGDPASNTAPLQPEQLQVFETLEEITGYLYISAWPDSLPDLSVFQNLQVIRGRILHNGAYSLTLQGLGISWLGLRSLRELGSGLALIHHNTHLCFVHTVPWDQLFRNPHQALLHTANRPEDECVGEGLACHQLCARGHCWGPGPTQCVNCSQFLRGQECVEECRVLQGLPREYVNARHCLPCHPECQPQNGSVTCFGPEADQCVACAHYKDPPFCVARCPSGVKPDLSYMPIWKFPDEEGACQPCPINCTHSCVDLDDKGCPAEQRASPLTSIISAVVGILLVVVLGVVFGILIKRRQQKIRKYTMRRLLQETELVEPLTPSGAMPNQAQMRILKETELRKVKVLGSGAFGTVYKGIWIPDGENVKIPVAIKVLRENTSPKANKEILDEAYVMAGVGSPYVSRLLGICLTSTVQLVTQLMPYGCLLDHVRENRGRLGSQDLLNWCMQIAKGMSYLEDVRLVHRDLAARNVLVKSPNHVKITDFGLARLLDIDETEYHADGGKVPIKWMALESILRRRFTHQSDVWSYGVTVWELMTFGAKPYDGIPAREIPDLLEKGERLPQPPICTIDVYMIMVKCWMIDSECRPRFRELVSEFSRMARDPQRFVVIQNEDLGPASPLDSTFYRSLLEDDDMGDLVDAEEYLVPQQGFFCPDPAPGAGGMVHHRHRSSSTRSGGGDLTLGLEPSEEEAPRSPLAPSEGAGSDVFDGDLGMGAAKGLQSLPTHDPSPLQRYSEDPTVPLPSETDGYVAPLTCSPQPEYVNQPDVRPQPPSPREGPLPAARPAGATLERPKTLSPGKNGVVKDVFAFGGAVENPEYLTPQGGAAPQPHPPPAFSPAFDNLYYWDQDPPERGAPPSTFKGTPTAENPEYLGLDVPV

In the case of `Cc1ccc(SCC(=O)NCCN2C(=O)CSC2=O)c(C)c1`, the viability in experiment [1] is 99.5%; in experiment [3] it was 99.5% (inactive); in experiment [4], 92.3% (inactive); in experiment [5], 87.7% (inactive); in experiment [6] (setting [16]), 89.5%; in [6] (setting [17]), 87.7%. In addition, the viability in experiment [12] is 111% (inactive). Moreover, the Her2 level in [2] was 110% (inactive). Further, the differential viability (reversal) in experiment [6] (H69AR cells + 2 uM doxorubicin) was -1.79% (inactive). The inhibition in [7] was 0.52% (inactive); in experiment [8] it was -0.83% (inactive); in experiment [13], 1.09% (inactive). Also, the growth inhibition in experiment [9] is -14.8% (inactive); in experiment [10], -3.53% (inactive). Besides, in [11], the viability increase was -0.38% (inactive). In experiment [14], the RAM network inhibition was 3.32% (inactive).
With `Cc1[nH]nc2c1C(C1CC=CCC1)C(C#N)=C(N)O2` (stereo unspecified), the viability in [1] was 102%; in experiment [3], 102% (inactive); in experiment [4], 63.5% (inactive); in experiment [5] it was 96% (inactive); in experiment [6] (setting [16]), 95.1%; in experiment [6] (setting [17]), 96%. Moreover, the viability in [12] is 17.6% (active). Further, the Her2 level in [2] was 80% (inactive). The differential viability (reversal) in [6] (H69AR cells + 2 uM doxorubicin) was 0.85% (inactive). In addition, the figures for the inhibition in experiment [7], in experiment [8] and in [13] were 0.65% (inactive), -9.17% (inactive) and 3.08% (inactive), respectively. Moreover, the growth inhibition in experiment [9] is 1.72% (inactive); in [10] it was 1.64% (inactive). Besides, the viability increase in [11] was -5.29% (inactive). For the same compound, the RAM network inhibition in experiment [14] is -0.5% (inactive).
As to `CNC(=O)C1C2C=CC3(O2)C1C(=O)N(C1CC1)C3C(=O)NCc1ccc(OC)cc1` (stereo unspecified), the viability in [1] was 99.5%; in experiment [3], 99.5% (inactive); in experiment [4], 91.9% (inactive); in [5] it was 91.5% (inactive); in [6] (setting [16]), 92%; in experiment [6] (setting [17]), 91.5%. Also, the viability in [12] is 96.3% (inactive). The Her2 level in experiment [2] was 84% (inactive). Also, in experiment [6] (H69AR cells + 2 uM doxorubicin), the differential viability (reversal) is -0.53% (inactive). For the same compound, the figures for the inhibition in experiment [7], in experiment [8] and in [13] were -8.49% (inactive), -0.16% (inactive) and 0.115% (inactive), respectively. Also, the growth inhibition in experiment [9] was -12.6% (inactive); in [10], 1.86% (inactive). Further, the viability increase in experiment [11] is -1.49% (inactive). The RAM network inhibition in experiment [14] was 1.1% (inactive).
As for `CCSc1oc(-c2ccco2)nc1S(=O)(=O)c1ccccc1`, the viability in experiment [1] is 95%; in [3], 95% (inactive); in [4], 93.3% (inactive); in experiment [5] it was 89.3% (inactive); in experiment [6] (setting [16]) it was 87.2%; in [6] (setting [17]), 89.3%. In addition, in experiment [12], the viability was 92.7% (inactive). The Her2 level in experiment [2] was 93.5% (inactive). The differential viability (reversal) in [6] (H69AR cells + 2 uM doxorubicin) was 2.04% (inactive). The inhibition in experiment [7] was -5.95% (inactive); in experiment [8], -8.33% (inactive); in experiment [13], 1.75% (inactive). The growth inhibition in [9] is -16.4% (inactive); in experiment [10] it was 11.4% (inactive). Further, in [11], the viability increase is -2.68% (inactive). For the same compound, the RAM network inhibition in experiment [14] is 1.2% (inactive).
Turning to `O=C(OCC(=O)c1ccc[nH]1)c1ccc(S(=O)(=O)N2CCCCC2)cc1`, the viability in experiment [1] was 94%; in experiment [3] it was 94% (inactive); in experiment [4], 90.9% (inactive); in [5] it was 97.8% (inactive); in [6] (setting [16]) it was 81%; in [6] (setting [17]) it was 97.8%. Moreover, in [12], the viability is 99.8% (inactive). Further, the Her2 level in experiment [2] was 98% (inactive). Moreover, in [6] (H69AR cells + 2 uM doxorubicin), the differential viability (reversal) was 16.8% (inactive). The values for the inhibition in experiment [7], in experiment [8] and in experiment [13] were -3.64% (inactive), -6.17% (inactive) and 3.25% (inactive), respectively. Further, the growth inhibition in experiment [9] is -15.2% (inactive); in experiment [10], -4.03% (inactive). In addition, the viability increase in [11] is -0.59% (inactive). Moreover, in experiment [14], the RAM network inhibition was 3.17% (inactive).
In the case of `C(/CCc1ccccc1)=N\n1cnnc1`, the viability is 105% in [1]; 105% (inactive) in experiment [3]; 117% (inactive) in experiment [4]; 99% (inactive) in experiment [5]; 89.1% in experiment [6] (setting [16]); 99% in experiment [6] (setting [17]). Further, in experiment [12], the viability was 102% (inactive). Moreover, in [2], the Her2 level is 94.5% (inactive). Besides, the differential viability (reversal) in [6] (H69AR cells + 2 uM doxorubicin) was 9.93% (inactive). Also, the inhibition is -5.07% (inactive) in [7], 8.03% (inactive) in experiment [8] and 0.44% (inactive) in experiment [13]. The growth inhibition in experiment [9] is -14.7% (inactive); in [10] it was 1.89% (inactive). In experiment [11], the viability increase is -1.24% (inactive). In addition, the RAM network inhibition in [14] was 5.92% (inactive).
As for `CCN(CC)CCCN1C(=O)C(O)=C(C(=O)c2ccco2)C1c1ccc(C)o1` (stereo unspecified), the viability is 102% in [1]; 102% (inactive) in experiment [3]; 102% (inactive) in experiment [4]; 85.4% (inactive) in experiment [5]; 86% in experiment [6] (setting [16]); 85.4% in experiment [6] (setting [17]). Moreover, in experiment [12], the viability was 97.4% (inactive). In addition, the Her2 level in experiment [2] is 93.5% (inactive). Also, in experiment [6] (H69AR cells + 2 uM doxorubicin), the differential viability (reversal) is -0.59% (inactive). The inhibition in [7] was -6.89% (inactive); in experiment [8], 7.94% (inactive); in [13], 0.395% (inactive). The growth inhibition is -11.8% (inactive) in [9] and 14.4% (inactive) in [10]. In addition, in experiment [11], the viability increase is -4.15% (inactive). For the same compound, the RAM network inhibition in experiment [14] is 3.48% (inactive).
On to `CC1=C(C(=O)OC2CCCC2)C(c2ccc(C)o2)C2=C(CC(c3cccs3)CC2=O)N1` (stereo unspecified), for which the viability in [1] is 148%; in [3], 148% (inactive); in experiment [4], 75.1% (inactive); in [5], 74.8% (inactive); in experiment [6] (setting [16]) it was 61.5%; in experiment [6] (setting [17]) it was 74.8%. Further, the viability in [12] is 46.3% (inactive); in experiment [15], 58.9% (inactive). Besides, the Her2 level in experiment [2] is 108% (inactive). Also, the differential viability (reversal) in experiment [6] (H69AR cells + 2 uM doxorubicin) is 13.3% (inactive). Besides, the inhibition in experiment [7] was -1.17% (inactive); in [8], -11% (inactive); in experiment [13] it was 1.68% (inactive). The figures for the growth inhibition in experiment [9] and in [10] were -3.79% (inactive) and -19.9% (inactive), respectively. Moreover, in [11], the viability increase is -4.36% (inactive). In addition, in [14], the RAM network inhibition is 2.7% (inactive).
With `CCOc1ccc(NC(=O)CSc2nccn2C)cc1`, the viability is 103% in experiment [1]; 103% (inactive) in experiment [3]; 82.7% (inactive) in experiment [4]; 99.7% (inactive) in experiment [5]; 93% in [6] (setting [16]); 99.7% in [6] (setting [17]). For the same compound, the viability in experiment [12] is 106% (inactive). Also, in [2], the Her2 level is 85.5% (inactive). Moreover, the differential viability (reversal) in experiment [6] (H69AR cells + 2 uM doxorubicin) was 6.7% (inactive). For the same compound, the inhibition in [7] was -4.34% (inactive); in [8] it was 0.83% (inactive); in experiment [13] it was 2.29% (inactive). The growth inhibition is -14.8% (inactive) in [9] and -9.37% (inactive) in [10]. In addition, the viability increase in [11] is -1.79% (inactive). In experiment [14], the RAM network inhibition was 7.99% (inactive).
On to `CCc1ccc(N2CC(C(=O)OCC(=O)NC3CCS(=O)(=O)C3)CC2=O)cc1` (stereo unspecified), for which the viability in experiment [1] was 100%; in experiment [3], 100% (inactive); in [4] it was 98.6% (inactive); in [5], 103% (inactive); in experiment [6] (setting [16]) it was 99.5%; in [6] (setting [17]) it was 103%. In addition, the viability in [12] is 96.5% (inactive). In experiment [2], the Her2 level was 112% (inactive). Also, in [6] (H69AR cells + 2 uM doxorubicin), the differential viability (reversal) is 3.14% (inactive). Also, the inhibition in experiment [7] is 3.12% (inactive); in [8], 7.54% (inactive); in experiment [13] it was 0.795% (inactive). The growth inhibition was -17% (inactive) in experiment [9] and 1.96% (inactive) in experiment [10]. For the same compound, the viability increase in experiment [11] is 1.23% (inactive). Further, in experiment [14], the RAM network inhibition is 3.33% (inactive).
